Assay results taken from PubChem BioAssay (NCATS).
Inconclusive results are not listed. The source made the active and inactive calls. Unless noted, calls follow the shape of the dose curve; as a rule, active = well fitted curve in the direction sought with a large enough effect; inconclusive = small, poorly fitted or top-dose-only effect, or another doubt; inactive = no such curve, though single readings can be large; an effect the other way counts as inactive or inconclusive.

Legend:
[1] = qHTS assay for measurement of the activity of small molecule inhibitors on Zika virus induced Caspase-3 activity in human iPSC derived neural progenitor cells (hNPCs) (AID 1224857); also: nearly all actives have a fitted effect of over 65% in size
Outline: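 Human iPSC-derived neural progenitor cells pretreated 1 hr with compounds, then infected with Zika virus (2 FFU/cell) for 6 hours at 37 C. Caspase-3/7 measured by Caspase-Glo luminescence; % inhibition calculated from induction scaled to uninfected (0%) and infected (100%) wells.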

[2] = qHTS assay for measurement of the activity of small molecule inhibitors on Zika virus induced Caspase-3 activity in human astrocytoma cells (AID 1224859)
Outline: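 SNB-19 astrocytoma cells, 250/well, pretreated 1 h with compounds, then Zika virus at 2 FFU/cell for 6 h at 37 C; Caspase-Glo 3/7 luminescence after 30 min; percent inhibition normalised to uninfected and infected controls.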

[3] = P-glycoprotein substrates identified in KB-8-5-11 adenocarcinoma cell line, qHTS therapeutic library screen (AID 1346987); also: nearly all actives have a fitted effect of over 65% in size
Outline: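 In this qHTS, P-gp-rich KB-8-5-11 cells received library compounds across a concentration range. Viability was quantified by luminescence after 72 h at 37 degree C.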

[4] = Natriuretic polypeptide receptor (hNpr1) antagonism - Pilot counterscreen GloSensor control cell line (AID 1347045; calls by dose curve; also: series mostly up to about 38 µM)
Outline: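 HEK293 cGMP-sensor cells; 2% GloSensor reagent 2 h RT; LOPAC compounds in 1:5 titrations 30-50 min; 50 uM SNP 20 min; luminescence pre-read and post-read.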

[5] = target: Atrial natriuretic peptide receptor 2 (Homo sapiens) (UniProt P20594); assay: Natriuretic polypeptide receptor (hNpr2) antagonism - Pilot subtype selectivity assay (AID 1347050; calls by dose curve)
Atrial natriuretic peptide receptor 2 (Homo sapiens), sequence (P20594 whole entry, looked up): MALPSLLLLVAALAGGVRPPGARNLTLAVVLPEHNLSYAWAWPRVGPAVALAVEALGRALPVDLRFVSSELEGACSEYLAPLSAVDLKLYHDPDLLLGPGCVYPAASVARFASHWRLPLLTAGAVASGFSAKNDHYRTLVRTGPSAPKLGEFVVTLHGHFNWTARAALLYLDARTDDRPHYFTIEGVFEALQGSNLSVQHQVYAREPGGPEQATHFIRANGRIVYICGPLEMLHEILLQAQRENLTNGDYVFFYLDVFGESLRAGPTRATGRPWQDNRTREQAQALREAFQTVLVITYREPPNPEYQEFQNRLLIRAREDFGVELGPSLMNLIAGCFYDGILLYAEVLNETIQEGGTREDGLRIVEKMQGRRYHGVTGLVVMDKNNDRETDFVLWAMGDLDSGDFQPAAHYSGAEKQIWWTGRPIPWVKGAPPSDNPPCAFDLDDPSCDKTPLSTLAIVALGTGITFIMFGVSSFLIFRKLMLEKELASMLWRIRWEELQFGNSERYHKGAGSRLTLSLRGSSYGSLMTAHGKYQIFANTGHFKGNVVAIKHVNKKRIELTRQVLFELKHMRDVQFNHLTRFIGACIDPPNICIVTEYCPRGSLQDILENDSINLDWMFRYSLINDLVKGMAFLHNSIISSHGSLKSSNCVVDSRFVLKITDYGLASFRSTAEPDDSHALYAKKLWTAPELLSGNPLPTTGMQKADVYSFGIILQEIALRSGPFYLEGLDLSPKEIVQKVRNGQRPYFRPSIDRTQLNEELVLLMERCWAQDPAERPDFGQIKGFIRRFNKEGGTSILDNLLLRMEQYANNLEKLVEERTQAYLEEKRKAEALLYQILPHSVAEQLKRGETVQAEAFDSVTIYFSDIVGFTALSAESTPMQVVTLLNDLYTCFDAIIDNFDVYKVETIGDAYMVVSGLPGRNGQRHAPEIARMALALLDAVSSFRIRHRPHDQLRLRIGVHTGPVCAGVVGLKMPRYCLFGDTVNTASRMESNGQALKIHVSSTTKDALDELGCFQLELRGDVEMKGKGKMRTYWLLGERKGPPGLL
Outline: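 Read-out: GloSensor luminescence (CCD imager), baseline vs post-stimulation. HEK293 cells expressing hNpr2; compounds pre-incubated 30-50 min at ambient temperature; hNppC 1 nM final, 20 min.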

[6] = NS1 protein of Zika virus - qHTS assay to identify small molecule inhibitors in human HEK 293 cells (AID 1347053); also: series mostly up to about 46 µM; nearly all actives have a fitted effect of over 55% in size
Outline: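 Read-out is a two-antibody TR-FRET for ZIKV NS1, normalized between uninfected cells and infected cells. Compound added 1 h before MR766 infection at MOI 0.5; human HEK 293 cells incubated 24 h, 37 C.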

Measured: Potency

Cc1nn(-c2ccccc2)c(C)c1/C=N/N1CCN(Cc2ccccc2)CC1
inactive: all assays above

CC[N+](CC)(CC)CCOC(=O)C(C1CCCC1)C1CCCC1
inactive: [1] | [2] | [3] | [6]

Brc1ccccc1-c1ccccc1
inactive: [1] | [2] | [3] | [6]

C[N+](C)(CCOc1ccccc1)Cc1cccs1
inactive: [1] | [2] | [3] | [6]

COc1cc(C(=O)NC2CCCNC2)cc(OC)c1OC (stereo unspecified)
inactive: [1] | [2] | [3] | [6]

C1N2CN3CN1CN(C2)C3
inactive: [1] | [2] | [3] | [6]

Brc1ccc([C@H]2CN3CCSC3=N2)cc1
inactive: all assays above

O=C(Nc1ccc(S(=O)(=O)N2CCOCC2)cc1)c1cc(Cl)ccc1NS(=O)(=O)c1ccc(Cl)s1
inactive: [1] | [2] | [3] | [6]

C[C@@]12CCC[C@H]1[C@@H]1CC[C@H]3C[C@@H](O)CC[C@]3(C)[C@H]1CC2
inactive: [1] | [2] | [3] | [6]

NC(N)=NCCCCN=C(N)N
inactive: all assays above

N[C@@H](Cn1ccc(=O)c(O)c1)C(=O)O
inactive: [1] | [2] | [3] inactive [at 5.11 µM] | [4] | [5] | [6]

CCOC(=O)Cn1cccc1-c1nc(-c2ccc(OC)cc2)c(-c2ccc(OC)cc2)s1
inactive: [1] | [2] | [3] | [6]
